Test [1] can be described thus: qHTS assay to identify small molecule antagonists of the androgen receptor (AR) signaling pathway using the MDA cell line in the presence of 0.5 nM R1881 - cell viability counter screen (AID 1259242). Further: nearly all actives have a fitted effect of over 45% in size. An outline of the steps: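 Concentration-response screen of compounds for toxicity in MDA-kb2 reporter cells: 16 hr at 37C with 0.5 nM R1881, endpoint live-cell protease fluorescence measured in the reporter wells.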
A general note: In qHTS, concentration-response curves come from the screen itself.

In test [2] the target is Androgen receptor (Homo sapiens) (UniProt P10275). The experiment in a line: qHTS assay to identify small molecule antagonists of the androgen receptor (AR) signaling pathway using the MDA cell line in the presence of 0.5 nM R1881 (AID 1259243). Further: nearly all actives have a fitted effect of over 50% in size. Further: potency means the concentration at half of the fitted maximal effect. The method in brief:
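With R1881 held at 0.5 nM (final), compound effects on MMTV-luciferase expression in MDA-kb2 cells were scored by luminescence after a 16 hr, 37C incubation.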

Test [3] concerns the target Estrogen receptor (Homo sapiens) (UniProt P03372). The experiment in a line: qHTS assay to identify small molecule antagonists of the estrogen receptor alpha (ER-alpha) signaling pathway using the BG1 cell line in the presence of 0.1 nM 17-beta-estradiol (AID 1259244). Further: nearly all actives have a fitted effect of over 50% in size. An outline of the steps:
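Compounds were tested against 0.1 nM (final) 17beta-estradiol in VM7Luc4E2 cells, which express full-length ER-alpha and an ERE-luciferase reporter; luminescence was recorded following 22 h exposure.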

Test [4] in a line: qHTS assay to identify small molecule HDAC inhibitors (AID 1259364).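 Further: wild-type HCT-116 cells with endogenous class I/II HDAC activity; top concentration of the series differs between compounds; nearly all actives have a fitted effect of over 45% in size.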 The method in brief:
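Screening used wild-type human colon HCT-116 cells incubated overnight, dosed with compounds for 2 hours, and assayed with a homogeneous luminogenic HDAC I/II reagent for 30 minutes at room temperature.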

The nature of test [5]: qHTS assay to identify small molecule HDAC inhibitors - cell viability counter screen (AID 1259365). Further: series mostly up to about 92 µM; nearly all actives have a fitted effect of over 50% in size. The method in brief: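 Measured quantity is CellTiter-Glo luminescence from wild-type HCT-116 cells after compound incubation of 2hr at 37C, 5% CO2; reagent developed 30min at room temperature.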
Test [6] is described as follows: qHTS assay to identify small molecule agonists of the sonic hedgehog signaling (Shh) pathway - cell viability counter screen (AID 1259366). Further: nearly all actives have a fitted effect of over 50% in size. An outline of the steps:
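In quantitative high-throughput format, 3T3 Gli1-Luc cells were exposed to compounds for 24hr and multiplexed for viability using CellTiter-Fluor, incubated 1hr at 37C before the fluorescence read.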

Test [7] can be described thus: qHTS assay to identify small molecule antagonists of the sonic hedgehog signaling (Shh) pathway - cell viability counter screen (AID 1259367). Further: nearly all actives have a fitted effect of over 55% in size. An outline of the steps: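 Tox21 library chemicals were tested on a Gli1-Luc NIH/3T3 clone (2,000 cells/well) stimulated by conditioned medium; viability was quantified as fluorescence from CellTiter-Fluor reagent added at 23 hr.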

The nature of test [8]: qHTS assay to identify small molecule agonists of the sonic hedgehog signaling (Shh) pathway (AID 1259368; calls by dose curve;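 further: NIH/3T3-derived 3T3Gli1-Luc cells carrying a stable Gli1-driven firefly luciferase reporter; series mostly up to about 92 µM; nearly all actives have a fitted effect of over 15% in size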). The method in brief: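 Hedgehog pathway agonism scored by increased firefly luciferase luminescence in 3T3Gli1-Luc cells treated 24 hr at 37 C; detection used a 30 min room-temperature reagent incubation.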
Test [9] is described as follows: qHTS assay to identify small molecule agonists of the androgen receptor (AR) signaling pathway in the presence of an antagonist - cell viability counter screen (AID 1259379).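 Further: MDA-kb2 human breast cancer cells carrying an MMTV luciferase reporter; series mostly up to about 92 µM; nearly all actives have a fitted effect of over 25% in size.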 The method in brief:
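MDA-kb2 viability measured by CellTiter-Fluor fluorescence in the same wells as the luciferase signal; nilutamide 3.0uM final; 15-point compound titration; 16 hr at 37C.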

Test [10] addresses Androgen receptor (Homo sapiens) (UniProt P10275). The test is described as follows: qHTS assay to identify small molecule agonists of the androgen receptor (AR) signaling pathway in the presence of an antagonist (AID 1259381; calls by dose curve; further: nearly all actives have a fitted effect of over 15% in size). An outline of the steps:
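Luminescent ONE-Glo read, 30min at room temperature, follows 16hr compound exposure (15 concentrations) of MDA-kb2 cells at 37C, 0% CO2, with nilutamide added at 3.0uM final.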

The target of test [11] is Estrogen receptor (Homo sapiens) (UniProt P03372). The test is described as follows: qHTS assay to identify small molecule agonists of the estrogen receptor alpha (ER-alpha) signaling pathway in the presence of an antagonist (AID 1259383; calls by dose curve; further: top concentration of the series differs between compounds; nearly all actives have a fitted effect of over 15% in size). An outline of the steps: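 Quantitative HTS confirmation: compounds titrated at 15 concentrations onto estrogen-deprived VM7Luc4E2 cells carrying a four-ERE luciferase construct, with ICI-182,780 present at 10.0nM final. Signal is luminescence after 22hr exposure.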
Estrogen receptor (Homo sapiens), sequence (P03372 whole entry, looked up): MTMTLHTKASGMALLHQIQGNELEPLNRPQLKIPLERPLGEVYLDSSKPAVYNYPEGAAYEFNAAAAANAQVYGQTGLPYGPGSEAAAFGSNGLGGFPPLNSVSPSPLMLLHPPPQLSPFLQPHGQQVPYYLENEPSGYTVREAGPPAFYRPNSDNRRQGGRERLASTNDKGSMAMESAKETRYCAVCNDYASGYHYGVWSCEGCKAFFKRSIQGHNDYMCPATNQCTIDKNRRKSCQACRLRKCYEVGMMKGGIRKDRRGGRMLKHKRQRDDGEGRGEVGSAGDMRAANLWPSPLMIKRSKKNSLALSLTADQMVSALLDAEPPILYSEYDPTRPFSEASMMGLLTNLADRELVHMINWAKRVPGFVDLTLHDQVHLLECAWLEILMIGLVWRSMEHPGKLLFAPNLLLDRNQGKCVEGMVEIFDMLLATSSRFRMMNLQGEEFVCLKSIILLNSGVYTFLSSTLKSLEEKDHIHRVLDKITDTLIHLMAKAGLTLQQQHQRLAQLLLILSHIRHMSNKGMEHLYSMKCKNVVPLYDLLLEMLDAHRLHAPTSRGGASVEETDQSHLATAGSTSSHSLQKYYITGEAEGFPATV

A short description of test [12]: qHTS assay to identify small molecule agonists or antagonists of the thyroid stimulating hormone receptor (TSHR) signaling pathway - wild type cell line counter screen (AID 1259384; calls by dose curve). The method in brief: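 Wild-type Hek293 cells, 800/well, 18 h at 37C, then compound with Ro20-1724 for 30 min RT. cAMP by HTRF (cAMP-d2/anti-cAMP cryptate), 1 h RT, fluorescence read. 15 concentrations, triplicates.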

A short description of test [13]: qHTS assay to identify small molecule agonists of the estrogen receptor alpha (ER-alpha) signaling pathway in the presence of an antagonist - cell viability counter screen (AID 1259386).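 Further: series mostly up to about 92 µM; cells exposed to compounds for 22 h at 37 °C before the viability read; nearly all actives have a fitted effect of over 30% in size.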 An outline of the steps: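 The test measures whether compounds kill ER-alpha reporter cells (VM7Luc4E2) under antagonist co-treatment (ICI-182,780, 10.0nM). Fluorescence from CellTiter-Fluor is read after a 22hr exposure.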

Test [14] is described as follows: qHTS assay to identify small molecule phospholipidosis (PLD) inducers (AID 1259344; active means well fitted curve in the direction sought with a large enough effect; an effect the other way counts as inactive or inconclusive). An outline of the steps:
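Image-based: LipidTOX Red pit count/intensity per well and per cell; HepG2, 24 h compound at 37 C, PFA fixation, Hoechst counterstain.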

Test [15] in a line: qHTS assay to identify small molecule antagonists of the sonic hedgehog signaling (Shh) pathway (AID 1259369; calls by dose curve; further: nearly all actives have a fitted effect of over 45% in size; further: potency means the concentration at half of the fitted maximal effect). An outline of the steps:
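NIH/3T3 stable Gli1-Luc clone, 2,000 cells/well, 4hr settle; cpd + conditioned medium 24hr; Luc reagent 30min RT; luminescence.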

The nature of test [16]: qHTS assay to identify small molecule agonists of the estrogen receptor beta (ER-beta) signaling pathway - cell viability counter screen (AID 1259380). Further: nearly all actives have a fitted effect of over 30% in size. The method in brief:
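Measured: luminescence from CellTiter-Glo after 30 min at room temperature, added to wells already read for the LiveBLAzer FRET reporter (2 hr substrate); ER-beta-UAS-bla HEK293T cells had 16 hr compound treatment at 37C, 5% CO2.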

Test [17] in a line: qHTS assay to identify small molecule antagonists of the estrogen receptor beta (ER-beta) signaling pathway - cell viability counter screen (AID 1259382). Further: series mostly up to about 92 µM; nearly all actives have a fitted effect of over 55% in size. The method in brief: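 Readout: luminescence, CellTiter-Glo, same wells as bla assay. System: ER-beta-UAS-bla GripTite HEK293T, 2% charcoal-stripped FBS. Exposure: compounds plus 1nM 17-beta-estradiol, 16 hr, 37C.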
The target of test [18] is Estrogen receptor beta (Homo sapiens) (UniProt Q92731). The test is described as follows: qHTS assay to identify small molecule agonists of the estrogen receptor beta (ER-beta) signaling pathway (AID 1259377; active means well fitted activation curve with a large enough effect in the signal ratio in the repeat runs, not every such curve was filed as active; the % refers to the signal ratio). An outline of the steps:
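Reporter cells (HEK293T, ER-beta-UAS-bla) receive compounds or DMSO after a 6 hr pre-incubation. They then incubate 16 hr at 37C/5% CO2, and fluorescence from LiveBLAzer B/G substrate is measured after 2 hours at room temperature.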

The target is the same in test [19]. The test is described as follows: qHTS assay to identify small molecule antagonists of the estrogen receptor beta (ER-beta) signaling pathway (AID 1259378; active means well fitted inhibition curve with a large enough effect in the signal ratio in the repeat runs, not every such curve was filed as active; the % refers to the signal ratio). An outline of the steps:
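ER-beta-UAS-bla HEK293T cells in 2% charcoal-stripped FBS medium treated with compound plus 1nM final 17-beta-estradiol for 16 hr at 37C. Beta-lactamase reporter read by FRET substrate fluorescence after 2 hours at room temperature.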

The target in test [20] is Thyrotropin receptor (Homo sapiens) (UniProt P16473). The experiment in a line: qHTS assay to identify small molecule antagonists of the thyroid stimulating hormone receptor (TSHR) signaling pathway (AID 1259385; calls by dose curve; further: nearly all actives have a fitted effect of over 20% in size). An outline of the steps: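 TSHR-HEK293 cells (800/well) plated 18 h, then compounds with Ro20-1724 and TSH at 1.5 ng/mL final, 30 min at room temperature. cAMP quantified by HTRF (cAMP-d2/anti-cAMP-cryptate, 1 h); 15 concentrations in triplicate.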
Thyrotropin receptor (Homo sapiens), sequence (P16473 whole entry, looked up): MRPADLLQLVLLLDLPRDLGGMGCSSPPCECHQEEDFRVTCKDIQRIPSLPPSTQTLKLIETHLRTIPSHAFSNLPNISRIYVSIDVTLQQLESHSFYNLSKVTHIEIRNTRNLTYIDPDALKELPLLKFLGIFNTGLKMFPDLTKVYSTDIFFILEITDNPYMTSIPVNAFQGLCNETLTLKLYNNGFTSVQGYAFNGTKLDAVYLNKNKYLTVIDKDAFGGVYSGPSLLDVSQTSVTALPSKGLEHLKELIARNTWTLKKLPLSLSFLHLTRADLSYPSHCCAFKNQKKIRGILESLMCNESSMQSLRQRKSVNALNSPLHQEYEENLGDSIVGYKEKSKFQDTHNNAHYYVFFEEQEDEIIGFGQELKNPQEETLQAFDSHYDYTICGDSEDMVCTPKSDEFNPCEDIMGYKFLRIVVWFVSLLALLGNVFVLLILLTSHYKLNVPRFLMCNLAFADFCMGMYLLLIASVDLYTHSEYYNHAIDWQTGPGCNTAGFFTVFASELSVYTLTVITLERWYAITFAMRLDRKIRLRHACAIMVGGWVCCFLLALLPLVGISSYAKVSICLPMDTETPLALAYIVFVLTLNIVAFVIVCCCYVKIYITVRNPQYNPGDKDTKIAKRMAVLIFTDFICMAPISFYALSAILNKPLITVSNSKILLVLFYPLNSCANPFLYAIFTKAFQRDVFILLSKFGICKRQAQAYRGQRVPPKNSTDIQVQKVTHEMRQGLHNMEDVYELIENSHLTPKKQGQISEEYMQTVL

Molecules are shown by their SMILES. Values without a mark were called inactive. Results filed as inconclusive are left out. Calls of active or inactive are those of the source. Unless noted, the call rests on the fitted dose curve; in most records, active means well fitted curve in the direction sought with a large enough effect in the repeat runs; inconclusive means weak or mixed curves; inactive means no such curve, though single readings can be large; an effect the other way counts as inactive or inconclusive.

Estrogen receptor beta (Homo sapiens), sequence (Q92731 whole entry, looked up): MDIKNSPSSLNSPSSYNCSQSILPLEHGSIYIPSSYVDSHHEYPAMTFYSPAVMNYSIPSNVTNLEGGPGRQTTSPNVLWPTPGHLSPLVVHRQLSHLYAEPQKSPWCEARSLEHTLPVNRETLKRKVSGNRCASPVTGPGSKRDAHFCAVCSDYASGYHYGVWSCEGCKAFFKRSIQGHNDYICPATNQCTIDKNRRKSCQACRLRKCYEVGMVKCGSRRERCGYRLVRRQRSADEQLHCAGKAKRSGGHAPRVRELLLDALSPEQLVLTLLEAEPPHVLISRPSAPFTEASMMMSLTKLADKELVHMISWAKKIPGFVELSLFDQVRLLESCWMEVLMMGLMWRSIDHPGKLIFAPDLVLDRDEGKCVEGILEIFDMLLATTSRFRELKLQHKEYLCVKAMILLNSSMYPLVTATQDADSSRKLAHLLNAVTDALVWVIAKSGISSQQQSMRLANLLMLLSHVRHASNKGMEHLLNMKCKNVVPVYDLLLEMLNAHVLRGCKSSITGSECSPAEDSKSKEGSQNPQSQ
Androgen receptor (Homo sapiens), sequence (P10275 whole entry, looked up): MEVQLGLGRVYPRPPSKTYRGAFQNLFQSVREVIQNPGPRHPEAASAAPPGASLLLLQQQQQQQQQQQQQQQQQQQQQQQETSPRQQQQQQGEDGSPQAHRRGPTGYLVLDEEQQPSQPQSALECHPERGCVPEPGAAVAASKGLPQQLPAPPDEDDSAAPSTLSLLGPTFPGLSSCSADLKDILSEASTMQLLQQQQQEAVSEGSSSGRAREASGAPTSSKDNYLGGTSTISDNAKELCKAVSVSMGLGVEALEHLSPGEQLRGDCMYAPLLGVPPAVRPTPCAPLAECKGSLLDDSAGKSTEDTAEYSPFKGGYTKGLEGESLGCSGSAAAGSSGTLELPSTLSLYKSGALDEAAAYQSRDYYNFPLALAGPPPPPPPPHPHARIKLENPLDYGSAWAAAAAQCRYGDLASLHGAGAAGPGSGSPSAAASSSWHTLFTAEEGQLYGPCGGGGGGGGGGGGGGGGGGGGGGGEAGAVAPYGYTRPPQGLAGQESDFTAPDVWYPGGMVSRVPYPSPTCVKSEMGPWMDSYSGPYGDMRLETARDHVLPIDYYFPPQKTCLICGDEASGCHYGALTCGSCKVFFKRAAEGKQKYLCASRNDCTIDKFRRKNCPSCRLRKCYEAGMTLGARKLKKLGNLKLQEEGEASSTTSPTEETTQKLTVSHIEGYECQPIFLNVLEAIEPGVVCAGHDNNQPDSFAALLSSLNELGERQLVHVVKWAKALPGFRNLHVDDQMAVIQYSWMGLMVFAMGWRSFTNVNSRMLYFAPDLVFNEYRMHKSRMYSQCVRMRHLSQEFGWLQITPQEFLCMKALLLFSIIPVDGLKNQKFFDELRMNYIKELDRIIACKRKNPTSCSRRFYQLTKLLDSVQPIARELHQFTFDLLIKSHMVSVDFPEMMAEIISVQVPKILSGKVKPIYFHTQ

Consider `CN1CCN(C2=Nc3cc(F)ccc3Cc3ccccc32)CC1`, for which the outcome in test [1], in [5] and in [12] was inactive. Besides, the Potency in [2] was 16.8 µM (active). Besides, the Potency result in [3], in test [4], in [6], in test [7], in [8] and in test [9] was “inactive” each time. Besides, the Potency entry in [10], in test [11] and in test [13] was “inactive” each time.
On to `C[C@@H](N)C(=O)O`, for which the result in test [1], in test [14], in test [5] and in test [17] was inactive. Besides, the Potency entry in [2], in test [4], in test [6], in test [7], in test [8] and in test [9] was “inactive” in each case. Moreover, the Potency entry in [16], in test [10] and in test [13] was “inactive” each time. Besides, the Potency in [15] is 21.1 µM (active).
As to `CN(C)Cc1ccccc1`, the result in test [1], in test [14], in test [5], in [18] and in [17] was inactive. Besides, the Potency result in test [2], in [4], in test [6], in test [7], in test [8] and in [15] was “inactive” in each case. The Potency entry in test [19], in test [9], in test [16], in [10], in test [20] and in test [13] was “inactive” each time.
As to `CCCCCCn1c(=O)c2c(ncn2C)n(C)c1=O`, the result in [1], in [5], in [17] and in test [12] was inactive. Besides, the Potency entry in test [2], in test [3], in test [4], in test [6], in test [7] and in test [8] was “inactive” in each case. Also, the Potency result in test [15], in [19], in [9], in test [16], in test [10] and in [11] was “inactive” throughout. For the same molecule, the Potency result in [20] and in [13] was “inactive” throughout.
`CC(C)c1ccccc1`: the outcome in test [1], in test [5], in [17] and in [12] was inactive. For the same molecule, the Potency entry in [2], in test [3], in test [4], in test [6], in [7] and in test [8] was “inactive” in each case. The Potency result in [19], in test [9], in test [16], in test [10], in [11] and in test [20] was “inactive” each time. For the same molecule, the Potency entry in test [13] was “inactive”.
Take `COC(=O)/C=C(/C)N`: the result in test [1], in test [18], in test [17] and in test [12] was inactive. In addition, the Potency result in [2], in test [4], in test [6], in [7], in test [8] and in test [15] was “inactive” in each case. Further, the Potency entry in [19], in [9], in test [16], in test [10], in test [11] and in [20] was “inactive” in each case. For the same molecule, the Potency result in [13] was “inactive”.
Turning to `O=Cc1ccc(O)c(O)c1O`, the outcome in test [1], in test [5] and in [12] was inactive. Moreover, the Potency entry in test [2], in [4], in [8], in test [16], in test [10] and in test [20] was “inactive” each time. Also, in test [15], the Potency is 26.6 µM (active).
With `CC(=O)OC(C)OC(C)=O`, the outcome in test [1], in test [5], in [18], in [17] and in test [12] was inactive. The Potency entry in test [2], in [4], in test [6], in test [7], in test [8] and in [15] was “inactive” in each case. Moreover, the Potency entry in [19], in test [9], in test [16], in test [10], in test [20] and in test [13] was “inactive” in each case.

For the origin of these results see PubChem BioAssay (Tox21).
